This is part of a sample that, as a whole, favours compounds with a hit. Of some 83,000 tested, about 20% had one in any assay.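 In brief: 96-well plates, 48 h treatment, single concentration, percent growth endpoint.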 A number with no mark means an inactive call. Active and inactive are the calls of the source. The calls were made as follows: active = growth percent below 10; inactive = the rest.

Test systems include DU-145 prostate; K-562 leukemia; MALME-3M melanoma; MDA-MB-231 breast; RXF 393 renal; SF-268 CNS; SF-295 CNS; SF-539 CNS; UACC-257 melanoma; M14 melanoma; HCT-15 colon; HT29 colon; SNB-75 CNS; SNB-19 CNS; PC-3 prostate; SK-MEL-5 melanoma; UACC-62 melanoma; LOX IMVI melanoma; SK-MEL-28 melanoma.
Common to all, as to assay: NCI-60 one-dose screen, 48 h (100 = growth as untreated, 0 = no growth, -100 = all killed)
Common to all, as to details: 10 µM unless noted

For `O=C(NNC(=O)c1ccc(OCc2nc3ccc(Cl)cc3[nH]2)cc1)Nc1ccc(Cl)c(C(F)(F)F)c1`, the growth with DU-145 prostate was 65.7%; in the assay with K-562 leukemia, 39.1%; in the assay on MALME-3M melanoma, 45.7%; with MDA-MB-231 breast, 17.4%; in the assay with RXF 393 renal it was 67.3%; with SF-268 CNS, 78.2%. Also, the growth is 84.9% with SF-295 CNS; 39.3% with SF-539 CNS; 73% in the assay on UACC-257 melanoma; 79.2% in the assay with M14 melanoma; 97.6% in the assay on HCT-15 colon; 68.2% in the assay with HT29 colon. Also, the growth was 59.8% in the assay with SNB-75 CNS; 61.1% in the assay on SNB-19 CNS; 33.3% with PC-3 prostate; 70.4% in the assay on SK-MEL-5 melanoma; 61.4% in the assay on UACC-62 melanoma; 48.2% in the assay on LOX IMVI melanoma. Also, the growth with SK-MEL-28 melanoma was 52.8%.

As for `CCOC(=O)/C(F)=C/C1CC1C1CCN(C(=O)OC(C)(C)C)CC1` (stereo not given), the growth with DU-145 prostate is 73.2%; in the assay with K-562 leukemia, 76.1%; in the assay on MALME-3M melanoma it was 94%; in the assay with MDA-MB-231 breast it was 99.3%; with RXF 393 renal it was 105%; with SF-268 CNS, 98.6%. Further, the growth is 99.3% in the assay with SF-295 CNS; 103% in the assay with SF-539 CNS; 111% in the assay on UACC-257 melanoma; 106% with M14 melanoma; 89.2% in the assay with HCT-15 colon; 77.9% in the assay with HT29 colon. Also, the growth is 93.9% in the assay on SNB-75 CNS; 96.5% in the assay with SNB-19 CNS; 96.3% in the assay with PC-3 prostate; 69.3% in the assay on SK-MEL-5 melanoma; 93.6% in the assay on UACC-62 melanoma; 103% in the assay on LOX IMVI melanoma. Also, the growth in the assay with SK-MEL-28 melanoma was 119%.

Consider `COc1ccc2ccccc2c1/C=C1\SC(=Nc2ccc(O)cc2)NC1=O`, for which the growth was 35.2% in the assay on DU-145 prostate; 7.49% (active) in the assay with K-562 leukemia; 30.1% with MALME-3M melanoma; 15.1% in the assay on MDA-MB-231 breast; -1.11% (active) with RXF 393 renal; 37.9% in the assay on SF-268 CNS. Further, the growth in the assay on SF-295 CNS is 10.7%; in the assay on SF-539 CNS, -21.7% (active); with UACC-257 melanoma it was 37.8%; in the assay with M14 melanoma, 6.7% (active); in the assay on HCT-15 colon, 4.61% (active); in the assay on HT29 colon it was 0.351% (active). Further, the growth was 77.7% in the assay with SNB-75 CNS; 24.5% in the assay with SNB-19 CNS; 21.5% in the assay on PC-3 prostate; -53.6% (active) in the assay on SK-MEL-5 melanoma; 16.4% in the assay on UACC-62 melanoma; -3.89% (active) in the assay with LOX IMVI melanoma. The growth in the assay with SK-MEL-28 melanoma is 52.7%.

Turning to `CC1=C(C)C(=O)C(NCCN2CCOCC2)=C(Br)C1=O`, the growth in the assay with DU-145 prostate is -76.9% (active); with K-562 leukemia, 0.994% (active); in the assay with MALME-3M melanoma, -69% (active); in the assay with MDA-MB-231 breast, -6.27% (active); in the assay on RXF 393 renal, 122%; in the assay on SF-268 CNS it was 63.7%. Moreover, the growth with SF-295 CNS is 103%; with SF-539 CNS, 32.1%; in the assay with UACC-257 melanoma it was -13.3% (active); in the assay on M14 melanoma, 37.3%; in the assay with HCT-15 colon, 90.7%; in the assay with HT29 colon, 93.7%. For the same molecule, the growth was 106% in the assay on SNB-75 CNS; 91.3% in the assay with SNB-19 CNS; 61.8% in the assay on PC-3 prostate; 62.1% in the assay on SK-MEL-5 melanoma; 39.4% in the assay with UACC-62 melanoma; -28.5% (active) with LOX IMVI melanoma. Also, in the assay on SK-MEL-28 melanoma, the growth was 75.4%.

For `COc1cccc(C(N)=Nc2ccc(OCCCCCCCCn3cncn3)cc2)c1`, the growth in the assay with K-562 leukemia was 15.8%; with MALME-3M melanoma, 37.4%; in the assay on SF-268 CNS, 27%; with UACC-257 melanoma, 39.1%; with M14 melanoma, 22.6%; in the assay on HCT-15 colon it was 11.7%. Besides, the growth with SNB-75 CNS is 60.8%; with SNB-19 CNS it was 24.6%; in the assay on PC-3 prostate it was 37.7%; with UACC-62 melanoma, 27.4%; with LOX IMVI melanoma, 20%; with SK-MEL-28 melanoma, 55.3%.

For the molecule `COc1cc(/C=C/C(=O)c2cnn(-c3cc(=O)[nH]c4ccc(C)cc34)c2C)cc(OC)c1OC`, the growth with DU-145 prostate was -54.6% (active); with K-562 leukemia, 0.896% (active); with MALME-3M melanoma, -19.5% (active); in the assay with MDA-MB-231 breast it was -2.3% (active); with RXF 393 renal it was -76.9% (active); with SF-268 CNS it was 6.69% (active). Moreover, the growth in the assay on SF-295 CNS is 12.7%; in the assay on SF-539 CNS, -29% (active); with UACC-257 melanoma it was 5.74% (active); with M14 melanoma, -51.2% (active); in the assay with HCT-15 colon it was -38.7% (active); in the assay with HT29 colon, -67.3% (active). Further, the growth in the assay on SNB-75 CNS is 45.1%; with SNB-19 CNS, 18.7%; in the assay on PC-3 prostate it was 5.99% (active); with SK-MEL-5 melanoma, -95.2% (active); in the assay with UACC-62 melanoma it was -71.9% (active); in the assay with LOX IMVI melanoma, -92% (active). For the same molecule, the growth in the assay on SK-MEL-28 melanoma is -77.2% (active).

As for `CS(=O)(=O)Nc1cccc(-n2cnc3cc(-c4ccc(O)cc4)ccc32)c1`, the growth in the assay on DU-145 prostate was 29.2%; in the assay with K-562 leukemia, 18%; in the assay on MALME-3M melanoma, 27.3%; with MDA-MB-231 breast, 49.3%; in the assay with RXF 393 renal it was -14.2% (active); in the assay on SF-268 CNS, 50.3%. Further, the growth with SF-295 CNS is 32%; in the assay with SF-539 CNS, 0.311% (active); in the assay with UACC-257 melanoma it was 70.5%; in the assay on M14 melanoma, 26.2%; with HCT-15 colon it was 30.9%; in the assay on HT29 colon, 16%. Further, the growth with SNB-75 CNS is 53.8%; with SNB-19 CNS, 25.4%; with PC-3 prostate it was 45.8%; with SK-MEL-5 melanoma, 19.7%; with UACC-62 melanoma it was 26.3%; in the assay on LOX IMVI melanoma, 41.9%. The growth in the assay with SK-MEL-28 melanoma was 63.2%.

`OCCn1cc(-c2nc3ccc4[nH]ncc4c3c3c2CCCC3)cn1`: the growth in the assay on DU-145 prostate is 36.2%; with K-562 leukemia, 21.4%; in the assay on MALME-3M melanoma, 24.1%; in the assay with MDA-MB-231 breast, 54.9%; in the assay on RXF 393 renal, -12.6% (active); in the assay on SF-268 CNS, 64%. Also, the growth with SF-295 CNS was 60.9%; in the assay with SF-539 CNS, 36.2%; in the assay with UACC-257 melanoma, 58%; in the assay with M14 melanoma it was 22.6%; in the assay with HCT-15 colon, 26.4%; in the assay on HT29 colon, 19.7%. Moreover, the growth in the assay with SNB-75 CNS is 20%; with SNB-19 CNS, 59.3%; in the assay on PC-3 prostate, 67.4%; in the assay on SK-MEL-5 melanoma it was 22.3%; with UACC-62 melanoma, 27.9%; in the assay on LOX IMVI melanoma, 25.4%. Further, the growth in the assay with SK-MEL-28 melanoma was 59.3%.
